# In PubChem BioAssay (NCATS):
# Records with an inconclusive call do not appear. Activity calls are given as the source filed them. Calls come from the whole dose curve; as a rule, active = well fitted inhibition curve with a large enough effect; inconclusive = small, poorly fitted or top-dose-only effect; inactive = flat fitted curve, though single readings scatter.
# System: CRL-7250
# Test: qHTS assay to identify novel small-molecules to repurpose for Merkel cell carcinoma treatment (AID 1296009); note: nearly all actives have a fitted effect of over 60% in size
# Conditions: MCC and control cell lines, CellTiter-Glo viability, 72 h; series mostly up to 92 µM; activity change, negative = cytotoxicity: at the top concentration
# Method in brief: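 Dose-response viability screen; 72 hr exposure at 37 degree celsius; CellTiter-Glo added, 10 min room temperature, luminescence read; RLUs scaled between no-cell and DMSO wells.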
row,Compound,outcome
1,O=C(O)c1cc(-c2c(-c3ccccc3)nn3ccccc23)n[nH]c1=O,inactive
2,C=C1CC[C@H]2[C@@](C)(CCC(O)[C@@]2(C)CO)[C@@H]1C/C=C(/C(=O)O)C(O)CO (some centres not stated),inactive
3,O=C(/C=C/c1ccc(O)cc1)OC[C@H]1O[C@@H](O/C(=C\c2ccccc2)C(=O)O)[C@H](O)[C@@H](O)[C@@H]1O,inactive [at 17.4 µM]
4,CCC(COC)n1nnc2c(Nc3ccc(OC)cc3C)nc(C)cc21 (configuration not stated),inactive
5,CC(=O)N[C@@H](CCCCN)C(=O)N(C)[C@@H](CC(C)C)C(=O)N[C@H](C(=O)N(C)[C@@H](Cc1ccccc1)C(=O)N[C@H](Cc1ccccc1)C(N)=O)C(C)C,inactive [at 4.96 µM]
6,CC12CCC3c4ccc(OC5OC(C(=O)O)C(O)C(O)C5O)cc4CCC3C1CCC2O (configuration not stated),inactive
7,CC1CCC2(NC1)OC1C(=O)C3C4CCC5CC(O[C@@H]6O[C@H](CO)[C@@H](O)[C@H](O)[C@H]6O[C@@H]6O[C@@H](C)[C@H](O)[C@@H](O)[C@H]6O)CCC5(C)C4CCC3(C)C1C2C (some centres not stated),inactive [at 17.4 µM]
